Results filed as inconclusive are left out. Calls of active or inactive are those of the source. Unless noted, calls follow the shape of the dose curve; as a rule, active = well fitted curve in the direction sought with a large enough effect in the repeat runs; inconclusive = weak or mixed curves; inactive = no such curve, though single readings can be large; an effect the other way counts as inactive or inconclusive.
Assays:
[1] = qHTS assay to identify small molecule antagonists of the estrogen related receptor (ERR) signaling pathway from Tox21 library - cell viability counter screen (AID 1224834); also: nearly all actives have a fitted effect of over 30% in size
Summary of the method: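 CellTiter-Fluor fluorescence, read after 30 min at 37 C, measures viability of ERR cells. Cells plated at 2,000/well and incubated 6 h before pin-tool compound addition, then exposed 17.5 hours at 37 C.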

[2] = molecular target: Luciferin 4-monooxygenase (Photinus pyralis) (UniProt P08659); experiment: qHTS assay to identify small molecule inhibitors of firefly luciferase (AID 1224835); also: series mostly up to about 120 µM; nearly all actives have a fitted effect of over 25% in size
Sequence of Luciferin 4-monooxygenase (Photinus pyralis) (P08659 whole entry, looked up): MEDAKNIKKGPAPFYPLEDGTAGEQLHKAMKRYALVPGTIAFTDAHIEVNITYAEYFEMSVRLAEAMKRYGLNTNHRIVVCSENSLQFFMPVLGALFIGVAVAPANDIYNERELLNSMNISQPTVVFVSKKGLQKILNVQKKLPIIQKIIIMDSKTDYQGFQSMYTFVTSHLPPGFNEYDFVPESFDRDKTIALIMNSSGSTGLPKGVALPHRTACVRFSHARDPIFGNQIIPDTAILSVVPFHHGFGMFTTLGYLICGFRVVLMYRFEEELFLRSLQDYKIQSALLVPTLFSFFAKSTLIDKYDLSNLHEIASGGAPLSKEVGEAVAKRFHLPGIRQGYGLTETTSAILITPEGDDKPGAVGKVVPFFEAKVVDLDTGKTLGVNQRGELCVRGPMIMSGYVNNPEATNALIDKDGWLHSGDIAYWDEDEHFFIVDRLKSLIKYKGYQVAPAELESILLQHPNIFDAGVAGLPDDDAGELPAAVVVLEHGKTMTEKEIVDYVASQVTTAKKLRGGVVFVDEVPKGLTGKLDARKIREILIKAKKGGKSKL
Summary of the method: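 Biochemical qHTS: compounds run as interplate titrations against purified firefly enzyme, with D-luciferin and ATP each at its KM concentration. Light output recorded by CCD imaging.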

[3] = qHTS assay to identify small molecule agonists of the constitutive androstane receptor (CAR) signaling pathway - cell viability counter screen (AID 1224836); also: series mostly up to about 92 µM; nearly all actives have a fitted effect of over 45% in size
Summary of the method: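 HepG2 cells stably carrying hCAR and a CYP2B6-2.2kb reporter; 15-concentration compounds plus PK11195 (final 0.75 uM), 23 hr at 37 C/5% CO2. Viability read by CellTiter-Fluor fluorescence.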

[4] = qHTS assay to identify small molecule antagonists of the constitutive androstane receptor (CAR) signaling pathway - cell viability counter screen (AID 1224837); also: series mostly up to about 92 µM; nearly all actives have a fitted effect of over 45% in size
Summary of the method: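 Cytotoxicity counter-screen: CellTiter-Fluor fluorescence after 23 h compound exposure (15-point qHTS) in double-stable HepG2-CYP2B6-hCAR cells, with 50 nM CITCO added.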

[5] = molecular target: Nuclear receptor subfamily 1 group I member 3 (Homo sapiens) (UniProt Q14994); experiment: qHTS assay to identify small molecule antagonists of the constitutive androstane receptor (CAR) signaling pathway (AID 1224838);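 also: HepG2 cells stably expressing hCAR with CYP2B6 luciferase reporter stimulated by CITCO; nearly all actives have a fitted effect of over 40% in size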
Sequence of Nuclear receptor subfamily 1 group I member 3 (Homo sapiens) (Q14994 whole entry, looked up): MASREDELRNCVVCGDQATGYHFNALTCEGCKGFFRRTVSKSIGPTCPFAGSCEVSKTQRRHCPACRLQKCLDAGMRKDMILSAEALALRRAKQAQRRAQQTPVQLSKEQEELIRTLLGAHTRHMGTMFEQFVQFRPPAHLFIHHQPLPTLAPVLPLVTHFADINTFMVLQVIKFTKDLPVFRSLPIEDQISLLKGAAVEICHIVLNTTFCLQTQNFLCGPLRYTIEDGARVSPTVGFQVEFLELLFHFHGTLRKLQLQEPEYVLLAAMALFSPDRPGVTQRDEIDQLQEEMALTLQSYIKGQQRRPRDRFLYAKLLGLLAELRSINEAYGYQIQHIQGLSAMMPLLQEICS
Summary of the method: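 Antagonism measured as luciferase signal (ONE-Glo, 30 min, room temperature) in CAR-stimulated cells: HepG2-CYP2B6-hCAR double-stable line exposed 24 hr at 37 C to compound in a 15-point series plus 50 nM CITCO.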

[6] = molecular target: Nuclear receptor subfamily 1 group I member 3 (Homo sapiens) (UniProt Q14994); experiment: qHTS assay to identify small molecule agonists of the constitutive androstane receptor (CAR) signaling pathway (AID 1224839);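 also: HepG2 cells stably carrying human CAR and a CYP2B6 luciferase reporter; series mostly up to about 92 µM; nearly all actives have a fitted effect of over 15% in size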
Summary of the method: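 HepG2 cells stably co-transfected with hCAR and a CYP2B6-2.2kb luciferase reporter; compounds at 15 concentrations with 0.75 uM PK11195 present. After 24 hr at 37 C, luciferase read by ONE-Glo luminescence.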

[7] = qHTS assay to identify small molecule antagonists of the estrogen related receptor signaling pathway with the pleiotropic PPARgamma coactivator (PGC) from Tox21 10K library - cell viability counter screen (AID 1224840; active = well fitted cell-killing curve with a large enough effect in the repeat runs, not every such curve was filed as active; also: nearly all actives have a fitted effect of over 40% in size)
Summary of the method: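 Counter-screen for cytotoxicity: after 17.5 h compound exposure at 37 C, CellTiter-Fluor reagent added to PGC/ERR cells for 30 min and fluorescence read. Cells were seeded at 2,000 per well 6 h before dosing.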

[8] = qHTS assay to identify small molecule antagonists of the estrogen related receptor signaling pathway with the pleiotropic PPARgamma coactivator (PGC) from Tox21 10K library (AID 1224841; call rule not given here; also: series mostly up to about 92 µM; actives are mostly falling curves and most rising ones were filed inactive; nearly all actives have a fitted effect of over 50% in size)
Summary of the method: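 Luminescence (One-Glo, 30 min at room temperature) after 18 h compound treatment at 37 C of PGC/ERR reporter cells plated at 2,000 cells/well and settled 6 h beforehand.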

[9] = qHTS assay to identify small molecule agonists of the estrogen related receptor signaling pathway with the pleiotropic PPARgamma coactivator (PGC) from Tox21 10K library (AID 1224842); also: nearly all actives have a fitted effect of over 15% in size
Summary of the method: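 PGC/ERR reporter cell line, 2,000 cells per well, incubated 6 h at 37 C before 23 nL compound in DMSO was added. After 18 h at 37 C, One-Glo luminescence read following 30 min at room temperature.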

[10] = molecular target: Thyrotropin receptor (Homo sapiens) (UniProt P16473); experiment: qHTS assay to identify small molecule agonists of the thyroid stimulating hormone receptor (TSHR) signaling pathway (AID 1224843; calls by dose curve; also: nearly all actives have a fitted effect of over 45% in size)
Sequence of Thyrotropin receptor (Homo sapiens) (P16473 whole entry, looked up): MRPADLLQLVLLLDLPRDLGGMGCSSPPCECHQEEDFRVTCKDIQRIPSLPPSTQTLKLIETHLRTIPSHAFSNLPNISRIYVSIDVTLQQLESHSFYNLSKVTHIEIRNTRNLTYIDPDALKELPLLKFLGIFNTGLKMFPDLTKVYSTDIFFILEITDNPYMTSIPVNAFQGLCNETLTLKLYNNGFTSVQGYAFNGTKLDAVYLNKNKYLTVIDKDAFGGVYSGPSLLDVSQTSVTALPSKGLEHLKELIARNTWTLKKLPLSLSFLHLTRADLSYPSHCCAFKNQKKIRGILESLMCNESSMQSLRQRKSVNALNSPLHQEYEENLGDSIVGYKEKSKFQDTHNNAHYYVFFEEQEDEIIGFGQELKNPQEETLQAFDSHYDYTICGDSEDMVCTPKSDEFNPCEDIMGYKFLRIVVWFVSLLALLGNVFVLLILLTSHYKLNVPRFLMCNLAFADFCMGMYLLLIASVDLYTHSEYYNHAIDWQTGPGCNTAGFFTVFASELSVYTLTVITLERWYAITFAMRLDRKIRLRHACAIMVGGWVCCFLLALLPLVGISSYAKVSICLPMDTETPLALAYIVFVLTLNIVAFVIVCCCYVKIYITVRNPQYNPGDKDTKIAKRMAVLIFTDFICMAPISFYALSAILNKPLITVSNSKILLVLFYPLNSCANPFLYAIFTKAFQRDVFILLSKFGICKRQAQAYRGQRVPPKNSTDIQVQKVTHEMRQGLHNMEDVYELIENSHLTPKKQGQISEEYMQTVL
Summary of the method: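 HEK293/TSHR, 800 cells/well; cpd 30 min RT; add cAMP-d2 + anti-cAMP-cryptate, 1 h RT; fluorescence read on plate reader. 15-pt titration, n=3.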

Measured: Potency

c1ccc(CC2=NCCN2)cc1
inactive: [1] | [2] | [3] | [4] | [5] | [6] | [7] | [8] | [9] | [10]

CC(C)c1cc2c(cc1S(=O)(=O)O)[C@@]1(C)CCC[C@@](C)(C(=O)O)[C@@H]1CC2
inactive: [1] | [2] | [3] | [4] | [5] | [6] | [7] | [8] | [9] | [10]

C=CCOCC(CC)(CO)COCC=C
inactive: [1] | [2] | [3] | [4] | [5] | [6] | [7] | [8] | [9] | [10]

OCCOc1ccc(OCCO)cc1
inactive: [1] | [2] | [3] | [4] | [5] | [6] | [7] | [8] | [9] | [10]

CCOC(=O)c1cccc(N)c1
inactive: [1] | [2] | [3] | [4] | [5] | [6] | [7] | [8] | [9] | [10]

Cc1ccc(Cl)cc1Cl
inactive: [1] | [2] | [3] | [4] | [5] | [6] | [7] | [8] | [9] | [10]

CCn1ccnc1CC1COc2ccccc2O1 (stereo not given)
inactive: [1] | [2] | [3] | [4] | [5] | [6] | [7] | [8] | [9] | [10]

C=COCC1CCC(CO)CC1 (stereo not given)
inactive: [1] | [2] | [3] | [4] | [5] | [6] | [7] | [8] | [9] | [10]

C[C@@H]1CCN(C(=O)[C@H](CCCN=C(N)N)NS(=O)(=O)c2cccc3c2NC[C@H](C)C3)[C@@H](C(=O)O)C1
inactive: [1] | [2] | [3] | [4] | [5] | [6] | [7] | [8] | [9] | [10]

COC(=O)CC(C)=O
inactive: [1] | [2] | [3] | [4] | [5] | [6] | [7] | [8] | [9] | [10]

CN1C(=O)N(C)C(O)C1O (stereo not given)
inactive: [1] | [2] | [3] | [4] | [5] | [6] | [7] | [8] | [9] | [10]

COC(=O)c1cc(C(=O)OC)cc(S(=O)(=O)O)c1
inactive: [1] | [2] | [3] | [4] | [5] | [6] | [7] | [8] | [9] | [10]

CC(=O)CC(C)C
inactive: [1] | [2] | [3] | [4] | [5] | [6] | [7] | [8] | [9] | [10]

C1CN(CCOCCN2CCOCC2)CCO1
inactive: [1] | [2] | [3] | [4] | [5] | [6] | [7] | [8] | [9] | [10]

Cc1cnc(NS(=O)(=O)c2ccc(N)cc2)nc1
inactive: [1] | [2] | [3] | [4] | [5] | [6] | [7] | [8] | [9] | [10]

CC(NC(CCc1ccccc1)C(=O)O)C(=O)N1C(=O)N(C)CC1C(=O)O (stereo not given)
inactive: [1] | [2] | [3] | [4] | [5] | [6] | [7] | [8] | [9] | [10]

Cc1cc2c(cc1S(N)(=O)=O)S(=O)(=O)CCC2
inactive: [1] | [2] | [3] | [4] | [5] | [6] | [7] | [8] | [9] | [10]

CC(=O)OCC(=O)[C@@]1(O)CCC2C3CCC4=CC(=O)CC[C@]4(C)C3[C@@H](O)C[C@@]21C (stereo not given in full)
inactive: [1] | [2] | [3] | [4] | [5] | [6] | [7] | [8] | [9] | [10]

COC(=O)CCSCCC(=O)OC
inactive: [1] | [2] | [3] | [4] | [5] | [6] | [7] | [8] | [9] | [10]

Cc1cccc(C)c1NC(=O)C(C)N (stereo not given)
inactive: [1] | [2] | [3] | [4] | [5] | [6] | [7] | [8] | [9] | [10]

C=CCS(=O)(=O)O
inactive: [1] | [2] | [3] | [4] | [5] | [6] | [7] | [8] | [9] | [10]

CC(C)OC(=O)c1ccccc1
inactive: [1] | [2] | [3] | [4] | [5] | [6] | [7] | [8] | [9] | [10]

CN1N=C(C(N)=O)CCC1=O
inactive: [1] | [2] | [3] | [4] | [5] | [6] | [7] | [8] | [9] | [10]

Nc1c2c(nc3ccccc13)CCCC2O (stereo not given)
inactive: [1] | [2] | [3] | [4] | [5] | [6] | [7] | [8] | [9] | [10]

CC(=O)N(CC(O)CO)c1c(I)c(C(=O)NCCO)c(I)c(C(=O)NCC(O)CO)c1I (stereo not given)
inactive: [1] | [2] | [3] | [4] | [5] | [6] | [7] | [8] | [9] | [10]

Nc1c[n+](N2CCOCC2)no1
inactive: [1] | [2] | [3] | [4] | [5] | [6] | [7] | [8] | [9] | [10]

C=C(C)C(=O)OCCCCCCCC(C)C
inactive: [1] | [2] | [3] | [4] | [5] | [6] | [7] | [8] | [9] | [10]

Cc1ccc(=O)n(-c2ccccc2)c1
inactive: [1] | [2] | [3] | [4] | [5] | [6] | [7] | [8] | [9] | [10]

CCOC(=O)c1c(C)n(C)c2ccc(O)cc12
inactive: [1] | [2] | [3] | [4] | [5] | [6] | [7] | [8] | [9] | [10]

CC(C)CCCC(C)N (stereo not given)
inactive: [1] | [2] | [3] | [4] | [5] | [6] | [7] | [8] | [9] | [10]

CCCCCSCCCCC
inactive: [1] | [2] | [3] | [4] | [5] | [6] | [7] | [8] | [9] | [10]

CN1CC(=O)NC1=N
inactive: [1] | [2] | [3] | [4] | [5] | [6] | [7] | [8] | [9] | [10]

NS(=O)(=O)c1cc(C(=O)O)cc(N2CCCC2)c1Oc1ccccc1
inactive: [1] | [2] | [3] | [4] | [5] | [6] | [7] | [8] | [9] | [10]

CCCCCCCCCCCCCCCCC
inactive: [1] | [2] | [3] | [4] | [5] | [6] | [7] | [8] | [9] | [10]

O=C(O)CCCl
inactive: [1] | [2] | [3] | [4] | [5] | [6] | [7] | [8] | [9] | [10]

O=C1CCCN1C1CCCCC1
inactive: [1] | [2] | [3] | [4] | [5] | [6] | [7] | [8] | [9] | [10]

CC(C)CNCC(C)C
inactive: [1] | [2] | [3] | [4] | [5] | [6] | [7] | [8] | [9] | [10]

CCCCNC(=O)NCCCC
inactive: [1] | [2] | [3] | [4] | [5] | [6] | [7] | [8] | [9] | [10]

CCC=O
inactive: [1] | [2] | [3] | [4] | [5] | [6] | [7] | [8] | [9] | [10]

CCC(C)C1CCCCC1=O (stereo not given)
inactive: [1] | [2] | [3] | [4] | [5] | [6] | [7] | [8] | [9] | [10]

CCc1cccc2c(CCO)c[nH]c12
inactive: [1] | [2] | [3] | [4] | [5] | [6] | [7] | [8] | [9] | [10]

CS(=O)(=O)O
inactive: [1] | [2] | [3] | [4] | [5] | [6] | [7] | [8] | [9] | [10]

COc1ccc2c(c1)c(CC(=O)OCC(=O)O)c(C)n2C(=O)c1ccc(Cl)cc1
inactive: [1] | [2] | [3] | [4] | [5] | [6] | [7] | [8] | [9] | [10]

C=C[Si](OC(=C)C)(OC(=C)C)OC(=C)C
inactive: [1] | [2] | [3] | [4] | [5] | [6] | [7] | [8] | [9] | [10]

NC(=O)COCCN1CCN(C(c2ccccc2)c2ccc(Cl)cc2)CC1 (stereo not given)
inactive: [1] | [2] | [3] | [4] | [5] | [6] | [7] | [8] | [9] | [10]

CCOC(C)(C)C
inactive: [1] | [2] | [3] | [4] | [5] | [6] | [7] | [8] | [9] | [10]

CO[C@]12C[C@@H](COC(=O)c3cncc(Br)c3)CN(C)[C@@H]1Cc1cn(C)c3cccc2c13
inactive: [1] | [2] | [3] | [4] | [5] | [6] | [7] | [8] | [9] | [10]
